KCNH2 3.1 block: qHTS for Inhibitors of KCHN2 3.1: Mutant qHTS; activity change, % (tested at about 1.8 µM); U2OS KCNH2 3.1, thallium flux FluxOr; stronger effect = lower value; hit rate 0.95% among 340,000; AID 720553, 2013; Potassium voltage-gated channel subfamily H member 2, brain isoform KCNH2 3.1 (human);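 active = maximum activity change below -70%; inconclusive = maximum activity change from -70% to -50%; inactive = maximum activity change above -50%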;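 note: thallium influx rate constant from kinetic fluorescence after stimulation buffer; % is set by controls: 0 for no effect and ±100 for the full control effect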
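U2OS cells transduced with KCNH2 3.1 mutant virus (1.77 x 10^8 /mL, 4 h), plated overnight at 37 C, loaded 45 min with FluxOr dye plus Red40 quencher. Thallium flux rate constant from kinetic reads after stimulation buffer, normalised to controls.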
ClpP mod: qHTS Assay for Activators of ClpP; ATP-dependent Clp protease proteolytic subunit (Bacillus subtilis (strain 168)), P80244; hit rate 1.9% among 340,000; Potency, µM (highest dose often 57.5 µM), for inactives: top-dose activity change, negative = active; AID 651965, 2013; purified B. subtilis ClpP, FRET peptide cleavage, 20 min; active = well fitted falling curve with a large enough effect; inconclusive = small, poorly fitted or top-dose-only effect; inactive = no such curve, though single readings can be large or run the other way; note: potency is the fitted concentration of half-maximal effect; the source files actives as falling curves though it sought activators and does not explain the sign; nearly all actives have a fitted effect of over 65% in size
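Buffer: 100 mM Tris/HCl pH8, 100 mM KCl, 0.05% low protease BSA, 2.5% glycerol, 0.01% Tween-20. ClpP 10 microg/mL final; 20 min RT; delta FRET normalized to ADEP and DMSO controls.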
Chronic BCR inh: qHTS Assay to Find Inhibitors of Chronic Active B-Cell Receptor Signaling; ABC-DLBCL IkBa-CBG/CBR reporter, luminescence ratio, 4 h; Potency, µM (titrated, usually from 46.1 µM), for the others: top-dose activity change, negative = inhibition, hits mostly inhibitors; hit rate 0.05% among 340,000; active = well fitted inhibition curve with a large enough effect in the signal ratio, with a control signal flat, not every such curve was filed as active; inconclusive = small, poorly fitted or top-dose-only effect, or effect the other way, or a change in a side signal; the % refers to the signal ratio;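 note: potency is the fitted concentration of half-maximal effect; plate controls were basal doxycycline-induced cells for no effect and cells given 10 µM MG132 for full effect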
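Compounds up to 46 uM were incubated four hours with TMD8 cells whose green CBG68 luciferase is fused to IkappaBalpha; red CBR luminescence normalised the signal, and concentration-effect curves were fitted to fusion, red and ratio data.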
12-LOX inh: Primary qHTS assay for inhibitors of human arachidonate 12S-lipoxygenase (ALOX12): Round 2 | hit rate 1.1% among 580,000 | Polyunsaturated fatty acid lipoxygenase ALOX12 (Homo sapiens), P18054 | purified 12hLO, xylenol orange hydroperoxide absorbance | Potency, µM (doses to about 108 µM), for the others: at the top dose activity change, negative = inhibition, actives largely listed as inhibitors; active = well fitted inhibition curve with a large enough effect; inconclusive = small, poorly fitted or top-dose-only effect, or another doubt; inactive = no such curve, though single readings can be large or run the other way; note: potency is the fitted concentration of half-maximal effect; % is set by controls: 0 for no effect and ±100 for the full control effect
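Purified human 12hLO (150 nM final) in 25 mM Hepes, 0.01% Triton X-100, pH 7.0 was preincubated 15 min at room temperature with compound. Then 40 uM arachidonic acid was added, 30 min. Hydroperoxide was read by Fe-XO absorbance ratio 573/405 nm.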
LDHA block: qHTS assay for inhibitors of human lactate dehydrogenase; hit rate 0.15% among 480,000; purified LDHA, NADH/diaphorase-resazurin fluorescence; stronger effect = lower value; AID 1347041, 2019; L-lactate dehydrogenase A chain (Homo sapiens), P00338; activity change, % (values are at about 110 or 230 µM); in the data active = activity change below about -30%; inconclusive = mostly about -25% to -30%;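 note: plate controls were DMSO wells for no effect and wells without enzyme for full effect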
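Remaining NADH was detected by diaphorase (0.133 mg/mL) converting 37 µM resazurin to fluorescent resorufin, read at 0 and 20 minutes. The preceding 5-minute room-temperature reaction used 2 nM LDHA, 0.2 mM sodium pyruvate and 0.06 mM NADH at pH 7.4.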
KCNH2 WT inh: qHTS for Inhibitors of KCHN2 3.1: Wildtype qHTS | Voltage-gated inwardly rectifying potassium channel KCNH2 (Homo sapiens), Q12809 | U2OS, BacMam KCNH2, thallium flux FluxOr; stronger effect = lower value | activity change, % at 1.84 µM | hit rate 0.37% among 340,000;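 active = maximum activity change below -70%; inconclusive = maximum activity change between -70% and -50%; inactive = maximum activity change above -50%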; note: % is set by controls: 0 for no effect and ±100 for the full control effect
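U2OS cells transduced with wild-type KCNH2 virus are loaded with FluxOr dye for 45 min, and thallium flux is measured in kinetic reads before and after stimulation buffer. Rate constants are normalized to DMSO controls.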
Numbers without * were called inactive; i = inactive; ? = inconclusive; nt = no result shown; [ ] = remark or other dose. Only some compounds are listed: those with a hit (about 3% of all), similar ones and a draw of the others.

SMILES	KCNH2 3.1 block	ClpP mod	Chronic BCR inh	12-LOX inh	LDHA block	KCNH2 WT inh
N=c1c2c(-c3ccccc3)c(-c3ccccc3)n(Cc3ccccc3)c2ncn1CCO	-1	2%	?	?	4	10
C=C(C)CC1NC2CC(C)(C)C1c1c(Br)ccc(Br)c12 (stereo not given)	nt	nt	nt	-12%	-1	nt
CCOc1ccc(NC(=O)C2CSC(c3ccncc3)=N2)cc1 (stereo not given)	-173*	-4%	1%	10%	-6	-120*
Cc1ccc(-n2c(Cc3ccccc3)nnc2SCC(=O)NNC(=O)Cc2ccccc2)cc1	-80*	-2%	-2%	-22%	6	0
CC1(C)C(=O)C2(CCCCC2)C(=O)OC1c1cccn1-c1ccc([N+](=O)[O-])cc1 (stereo not given)	3	32µM*	1%	8%	-3	-4
CC1(C)NC(=S)NC1=S	1	-2%	nt	5%	-9	-1
Oc1cc2c(cc1C(c1ccc(Br)cc1)N1CCCC1)OCO2 (stereo not given)	11	nt	-5%	11µM*	20	-5
Oc1c(C=NCc2ccc(F)cc2)[nH]c2ccc(Br)c(Cl)c12	nt	nt	5%	13µM*	nt	nt
Cc1cccc2sc(NNC(=O)c3cc(=O)c4ccccc4o3)nc12	-4	3%	?	32µM*	13	4
CCOc1cc(/C=C/C(=O)c2ccc(C)cc2)cc(Cl)c1O	nt	nt	nt	22µM*	12	nt
COc1cc2c(cc1OC)C(c1cc3cc4c(cc3[nH]c1=O)OCO4)N(C(=O)C1CC1)CC2 (stereo not given)	-1	25µM*	?	1%	3	10
N=C1N(c2ccccc2)C(=S)C(=Nc2ccccc2)N1c1ccccc1	-18	-1%	nt	?	13	-71*
CCOc1ccccc1CNC(=O)c1cccc2c1CCN2C(=O)CC	nt	nt	nt	36%	nt	nt
CC(C)CNC(=O)COC(=O)c1cc(Cl)cc(Cl)c1N	9	16µM*	-7%	0%[57.4 µM]	-7	-1
O=C(/C=C/c1cccc(O)c1)c1ccc(F)cc1	nt	nt	nt	45µM*	15	nt
O=C(Nc1cccc2c1CCCC2)c1cc([N+](=O)[O-])cc([N+](=O)[O-])c1	-3	28µM*	1%	0%	-2	-8
O=C(CN1C(=O)S/C(=C/C=C/c2ccccc2)C1=O)Nc1ccc(C(=O)O)cc1	9	nt	-17%	-11%	-9	3
COc1ccc(Oc2nc(C)cc(C)c2C#N)cc1	1	-1%	2%	-23%	2	4
OCCC1CN(Cc2ccc(F)cc2Cl)CCN1CCc1ccccc1 (stereo not given)	-72*	nt	-4%	0%	-5	15
CCOC(=O)c1ccc(NC(=S)N(CCCN2CCCC(C)C2)Cc2cccs2)cc1 (stereo not given)	-80*	2%	0%	-28%	-3	-89*
Cc1cccc(NC(=S)/N=C(\N)Nc2nc(C)c3ccccc3n2)c1	-4	1%	0%	?	-4	4
O=C(COc1ccc(-c2nnc3n2CCCC3)cc1)NCc1ccc2c(c1)OCO2	nt	nt	nt	17%	nt	nt
COc1ccc(NC(=S)Nc2ccc3nsnc3c2)cc1	-12	3%	-1%	7.9µM*	31	-9
Cc1cccc(NC(=O)c2cc(-c3ccc(C)o3)nc3ccccc23)n1	nt	nt	nt	-116%	10	nt
O=C(Nc1ccc(Cl)cc1)Nc1nnc(CSCc2ccccc2)s1	-4	18µM*	12%	17%	0	9
SMILES	KCNH2 3.1 block	ClpP mod	Chronic BCR inh	12-LOX inh	LDHA block	KCNH2 WT inh
Cc1ccc(C(=O)Nc2ccccc2C(=O)O)cc1S(=O)(=O)Nc1ccccc1	-3	1%	1%	-15%	-1	-7
O=c1c2ccccc2nc(/C=C/c2ccc(Br)cc2)n1CCO	-12	nt	nt	i	-3	4
Cc1cccc2cc(CN(Cc3ccccc3)C(=S)NCCCN(C)C)c(=O)[nH]c12	10	nt	7%	3%	-6	11
Cc1cc(=O)n(CC(=O)Nc2ccc(F)cc2)c(N2CCc3ccccc3C2)n1	nt	nt	nt	?	3	nt
CC(C)CNS(=O)(=O)c1ccc(NC(=O)Cn2nc(-c3ccc(F)cc3)ccc2=O)cc1	5	28µM*	-1%	?	-4	11
CCNC(=O)Nc1ccc(OCC(=O)NC(C)c2ccc(OC)c(OC)c2)nc1 (stereo not given)	nt	nt	nt	0%	nt	nt
O=C(CCc1nc(CSc2nc3ccccc3o2)no1)Nc1ccc2ccccc2c1	nt	nt	nt	2%	3	nt
O=C(CN1CCN(CC(=O)Nc2ccc(Cl)cc2)CC1)Nc1ccc(F)cc1	-118*	-3%	6%	-52%	-4	-137*
Cc1ccccc1-c1csc(=S)[nH]1	nt	nt	nt	?	-3	nt
Oc1ccc(/C=N/NC(=S)Nc2cccnc2)c(O)c1O	-16	nt	9%	?	51	-3
Cc1ccc(-c2ccccc2NC(=O)CS(=O)CC(=O)Nc2ccc(C)c(Cl)c2)o1 (stereo not given)	5	0%	?	40µM*	5	-11
O=C(COC(=O)c1ccccc1Br)Nc1nc(-c2ccccc2)cs1	nt	nt	nt	?	-1	nt
COc1cc(CN2CCC(CO)(CCOc3ccccc3)CC2)cc(OC)c1OC	6	1%	8%	1%	-1	nt
Cc1cccn(Cc2c(Cl)cccc2Cl)c1=O	8	nt	nt	38%	-9	0
COc1cccc(CN2CCCC(N3CCN(c4cccc(C(F)(F)F)c4)CC3)C2)c1O (stereo not given)	nt	nt	nt	7%	nt	nt
Cc1cc(C(C)(C)C)ccc1OC(=O)/C=C/c1cccs1	nt	nt	nt	?	0	nt

Bioassay records as filed in PubChem.
